Broadly, the AC50 is the concentration at which the activity in the assay is half-maximal.

Our source for the outcome and AC50 values is PubChem BioAssay (EPA / NIEHS).

Several values for one entry are separate records, joined by “and”; a condition that tells them apart may be missing. Equal entries are not always repeated. The source holds several records for some structures; these can differ, active in one and inactive in another. Activity calls are given as the source filed them. How the source made its calls: active means hit-call score of the fitted dose curve at least 0.9, where 1 is the maximum; inactive means score below 0.9.

Read-out in this test: Monocyte Chemoattractant Protein-1 (MCP1), CCL2 (gene 6347)
Briefly: BSK_IMphg_MCP1: BioMAP Diversity Plus: IMphg Assay for Monocyte Chemoattractant Protein-1 (MCP1) Biomarker Activity (AID 2284253). As to conditions: primary human endothelial cells with macrophages. As to the method: BSK_IMphg is a cell-based, multiplexed-readout assay that uses venular endothelial cells and macrophages, a human vascular primary cell, with measurements taken at 24 hours after chemical dosing in a microplate: 96-well plate.BSK_IMphg_MCP1 is an assay component measured in the BSK_IMphg assay. It measures MCP-1 antibody related to regulation of gene expression using ELISA technology.Data from the assay component BSK_IMphg_MCP1 was analyzed at the endpoint, BSK_IMphg_MCP1, in the positive analysis fitting direction relative to DMSO as the negative control and baseline of activity. Using a type of binding reporter, gain or loss-of-signal activity can be used to understand protein changes. To generalize the intended target to other relatable targets, this assay endpoint is annotated to the 'cytokine' intended target family, where the subfamily is 'chemotactic factor'.
The levels of cell surface (or secreted, indicated by the prefix "s") biomarker endpoints were measured by ELISA. Overt cytotoxicity to cells in confluent adherent cultures (all systems other than the BT system) was assessed by measuring total protein levels using sulforhodamine B (SRB) staining in parallel cultures at the time of biomarker measurements, indicated as SRB endpoints. For proliferation assays for adherent cell types, individual cell types are cultured at sub-confluence and relative cell numbers quantified by SRB staining at time points optimized for each system (48 h: 3C and CASM3C systems; 72 h: BT and HDF3CGF systems; 96 h: SAg system). SRB was performed by staining cells with 0.1% SRB after fixation with 10% TCA and reading wells at 560 nm.Viability and proliferation of PBMC (T cells) was quantified by Alamar Blue reduction for the SAg and BT systems. For PBMC viability (referred to as PBMC Cytotoxicity within the assay endpoint names), cells were plated (75,000/well in a 96-well plate) and then chemical samples added for 1 h before addition of activators, SEB and TSST-1 (20 ng/mL final concentration each). Cells were incubated for 90 h. Then, Alamar Blue (20 uL/well) (Invitrogen, Cat DAL1100) was added for 6 h, and the plates were read with a fluorescence microplate reader at 546/580 nm (excitation/emission). For PBMC proliferation, cells were plated and activated as above but incubated for only 16 h prior to addition of Alamar Blue. Plates were read after 6 h.
As to `C=CC(=O)OCCC(F)(F)C(F)(F)C(F)(F)C(F)(F)F`, the outcome was inactive.

Regarding `O=C(O)C(F)(F)C(F)(F)C(F)(F)OC(F)(C(F)(F)F)C(F)(F)F`, the outcome was inactive.

Turning to `NC(=O)C(F)(F)C(F)(F)C(F)(F)C(F)(F)C(N)=O`, the result was inactive.

With `NC(=O)C(F)(F)C(F)(F)C(F)(F)F`, the outcome was inactive.

For `OCC(F)(F)C(F)(F)C(F)(F)C(F)(F)C(F)(F)C(F)(F)CO`, the result was inactive.

Regarding `FC(F)(F)C(F)(F)C(F)(F)CC1CO1` (stereo not given), the outcome was inactive.

In the case of `COC(F)(C(F)F)C(F)(F)F` (stereo not given), the outcome was inactive.

Regarding `FC(F)(F)C(F)(F)C(F)(F)C(F)(F)C(F)(F)C(F)(F)C(F)(F)CCI`, the outcome was inactive.

Regarding `NC(O)(C(F)(F)F)C(F)(F)F`, the outcome was inactive.

Consider `OC(O)C(F)(F)C(F)(F)F`, for which the outcome was inactive.

Consider `O=C(O)C(F)(F)OC(F)(F)C(F)(F)OC(F)(F)C(F)(F)OC(F)(F)F`, for which the result was inactive.

As for `O=S(=O)(O)CCC(F)(F)C(F)(F)C(F)(F)C(F)(F)F`, the result was inactive.

In the case of `CCN(CCO)S(=O)(=O)C(F)(F)C(F)(F)C(F)(F)C(F)(F)C(F)(F)C(F)(F)C(F)(F)C(F)(F)F`, the result was inactive.

For `O=C(Cl)C(F)(F)C(F)(F)C(F)(F)C(F)(F)C(F)(F)C(F)(F)C(F)(F)F`, the AC50 was 52.9 µM (active) and the result was inactive.

For `O=S(=O)(O)CCC(F)(F)C(F)(F)C(F)(F)C(F)(F)C(F)(F)C(F)(F)C(F)(F)C(F)(F)F`, the outcome was inactive.

Regarding `C[Si](Cl)(Cl)CCC(F)(F)C(F)(F)C(F)(F)C(F)(F)C(F)(F)C(F)(F)F`, the outcome was inactive.

For `O=S(=O)(Cl)C(F)(F)C(F)(F)C(F)(F)C(F)(F)C(F)(F)C(F)(F)C(F)(F)C(F)(F)F`, the outcome was inactive.

As to `CNS(=O)(=O)C(F)(F)C(F)(F)C(F)(F)C(F)(F)C(F)(F)C(F)(F)C(F)(F)C(F)(F)F`, the result was inactive.

Consider `OCC(O)CC(F)(F)C(F)(F)C(F)(F)C(F)(F)C(F)(F)C(F)(F)C(F)(F)C(F)(F)F` (stereo not given), for which the outcome was inactive.

As to `FC(F)(F)C(F)(F)C(F)(F)C(F)(F)C(F)(F)C(F)(F)CC[Si](Cl)(Cl)Cl`, the outcome was inactive.

With `NCC(F)(F)C(F)(F)C(F)(F)C(F)(F)C(F)(F)C(F)(F)C(F)(F)C(F)(F)F`, the result was inactive.

`NS(=O)(=O)C(F)(F)C(F)(F)C(F)(F)C(F)(F)C(F)(F)C(F)(F)F`: the AC50 was 22.3 µM (active) and the outcome was inactive.

As to `OCCCCC(F)(F)C(F)(F)C(F)(F)C(F)(F)F`, the result was inactive.

In the case of `NCC(F)(F)C(F)(F)C(F)(F)C(F)(F)C(F)(F)C(F)(F)F`, the outcome was inactive.

For the compound `C=CC(=O)OCC(F)(F)C(F)(F)C(F)(F)C(F)(F)C(F)(F)C(F)(F)C(F)(F)C(F)F`, the result was inactive.

Take `O=C(O)C(F)(F)C(F)(F)C(F)(F)C(F)(F)C(F)(F)C(F)(F)C(F)F`: the result was inactive.

Consider `O=C(O)CCC(F)(F)C(F)(F)C(F)(F)C(F)(F)C(F)(F)C(F)(F)C(F)(F)F`, for which the result was inactive.

For `CN(C(=O)C(F)(F)C(F)(F)C(F)(F)F)[Si](C)(C)C`, the outcome was inactive.

Take `O=C(Cl)C(F)(F)C(F)(F)C(F)(F)C(F)(F)C(F)(F)C(F)(F)F`: the result was inactive.

Take `NC(=O)C(F)(F)C(F)(F)C(F)(F)C(F)(F)C(F)(F)C(F)(F)C(F)(F)F`: the result was inactive.

For `O=C(F)C1(F)C(F)(F)C(F)(F)C(F)(F)C(F)(F)C1(F)F`, the outcome was inactive.

With `O=C(O)CCC(F)(F)C(F)(F)C(F)(F)F`, the result was inactive.

In the case of `O=C(O)C(F)(F)C(F)(F)C(F)(F)OC(F)(F)F`, the outcome was inactive.

As to `C=CC(=O)OCC(F)(F)C(F)(F)C(F)(F)COC(=O)C=C`, the AC50 is 37.9 µM (active) and 36.8 µM (active).

In the case of `OCCCC(F)(F)C(F)(F)C(F)(F)C(F)(F)C(F)(F)C(F)(F)C(F)(F)C(F)(F)F`, the AC50 was 18.5 µM (active) and 21.1 µM (active).

Turning to `NC(=O)C(F)(F)C(F)(F)C(F)(F)C(F)F`, the outcome was inactive.

As to `OCC(O)CC(F)(F)C(F)(F)C(F)(F)C(F)(F)F` (stereo not given), the outcome was inactive.

For `OCC(F)(F)C(F)(F)C(F)(F)C(F)(F)C(F)(F)C(F)(F)C(F)(F)C(F)(F)CO`, the AC50 was 50.4 µM (active) and 51.3 µM (active).
